In PMC7862700, “An all-to-all approach to the identification of sequence-specific readers for epigenetic DNA modifications on cytosine” one finds binding signal data, which are given here for eight sequences.

What all share (assay): DAPPL (digital affinity profiling via proximity ligation, sequencing); 10 mM Tris-HCl pH 7.5, 50 mM NaCl, 1 mM DTT, 4% glycerol, room temperature, 30 min; GST-TFs on glutathione beads, 16-mer random dsDNA library, 0.1% formaldehyde crosslink after washing; high values mean tight binding
One test has as its target T1, FEV (Homo sapiens, UniProt Q99581 1-238).
T1 sequence: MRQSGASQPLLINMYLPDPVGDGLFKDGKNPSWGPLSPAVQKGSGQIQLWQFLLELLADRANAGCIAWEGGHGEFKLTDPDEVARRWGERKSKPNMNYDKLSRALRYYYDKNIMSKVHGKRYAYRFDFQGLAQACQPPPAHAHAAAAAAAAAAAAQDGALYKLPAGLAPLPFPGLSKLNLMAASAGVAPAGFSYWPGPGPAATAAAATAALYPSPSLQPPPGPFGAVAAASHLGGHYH
The conditions noted are these: protein: recombinant; tags: N-terminal GST; dsDNA, one strand shown. The procedure, abridged:
(§1)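 Yeast served to express human transcription factors as GST fusions, which were then captured on glutathione beads and labelled with DNA barcodes. Pooled with a tag-only sample, they were incubated with 200 nmole of a 16-mer random double-stranded DNA library for 30 min at room temperature in Tris/NaCl/DTT/glycerol buffer, washed, crosslinked with 0.1% formaldehyde, ligated by proximity, amplified by PCR and sequenced. Dividing each hexamer's read frequency for a factor by its frequency for the tag-only sample gives the binding signal.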

In another test the target is ETV5 (Homo sapiens, UniProt P41161 1-510). The conditions noted are these: protein: recombinant; tags: N-terminal GST; dsDNA, one strand shown. The procedure, abridged:
as §1

The next test has as its target HSF1 (Homo sapiens, UniProt Q00613 1-529). To be noted: protein: recombinant; tags: N-terminal GST; chain copies: 3; dsDNA, one strand shown. Summed up: as §1
The target of another test is T2, SPIC (Homo sapiens, UniProt Q8N5J4 1-248).
T2 sequence: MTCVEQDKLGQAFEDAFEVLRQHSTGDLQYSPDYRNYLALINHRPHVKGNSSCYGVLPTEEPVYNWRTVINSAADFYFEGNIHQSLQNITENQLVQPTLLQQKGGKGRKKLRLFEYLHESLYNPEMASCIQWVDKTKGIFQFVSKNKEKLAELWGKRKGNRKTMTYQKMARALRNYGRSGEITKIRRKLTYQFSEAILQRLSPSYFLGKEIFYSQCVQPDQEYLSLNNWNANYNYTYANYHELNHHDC
The conditions noted are these: protein: recombinant; tags: N-terminal GST; dsDNA, one strand shown. Summed up:
as §1

The next test has as its target ELF4 (Homo sapiens, UniProt Q99607 1-663). To be noted: protein: recombinant; tags: N-terminal GST; dsDNA, one strand shown. Summed up:
as §1

The target in another test is T3, ELK4 (Homo sapiens, UniProt P28324-2 1-405).
T3 sequence: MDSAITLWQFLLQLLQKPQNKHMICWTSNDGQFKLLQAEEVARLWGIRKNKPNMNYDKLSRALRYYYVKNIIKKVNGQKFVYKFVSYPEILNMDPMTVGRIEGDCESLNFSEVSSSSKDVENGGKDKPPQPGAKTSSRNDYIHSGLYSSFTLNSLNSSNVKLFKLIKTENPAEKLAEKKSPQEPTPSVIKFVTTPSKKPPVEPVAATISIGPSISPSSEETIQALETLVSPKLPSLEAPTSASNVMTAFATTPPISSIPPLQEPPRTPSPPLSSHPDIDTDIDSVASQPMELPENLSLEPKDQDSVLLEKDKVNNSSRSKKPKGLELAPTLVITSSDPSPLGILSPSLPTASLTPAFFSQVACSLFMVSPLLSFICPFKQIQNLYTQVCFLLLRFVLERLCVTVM
The conditions noted are these: protein: recombinant; tags: N-terminal GST; dsDNA, one strand shown. Summed up:
as §1

For a further test, the target named is T4, ETV2 (Homo sapiens, UniProt O00321 1-342).
T4 sequence: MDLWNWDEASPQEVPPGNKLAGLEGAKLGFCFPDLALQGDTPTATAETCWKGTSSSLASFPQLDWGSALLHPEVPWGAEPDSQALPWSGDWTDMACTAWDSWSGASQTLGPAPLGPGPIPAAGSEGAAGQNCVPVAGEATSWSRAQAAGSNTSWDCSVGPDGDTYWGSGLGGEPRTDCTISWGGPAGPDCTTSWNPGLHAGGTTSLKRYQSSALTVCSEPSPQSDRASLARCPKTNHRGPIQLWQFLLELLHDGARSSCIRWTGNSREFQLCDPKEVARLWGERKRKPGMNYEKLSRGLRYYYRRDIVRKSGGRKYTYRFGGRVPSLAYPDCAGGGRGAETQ
To be noted: protein: recombinant; tags: N-terminal GST; dsDNA, one strand shown. Summed up: as §1

In another test the target is T5, ELF3 (Homo sapiens, UniProt P78545 1-371).
T5 sequence: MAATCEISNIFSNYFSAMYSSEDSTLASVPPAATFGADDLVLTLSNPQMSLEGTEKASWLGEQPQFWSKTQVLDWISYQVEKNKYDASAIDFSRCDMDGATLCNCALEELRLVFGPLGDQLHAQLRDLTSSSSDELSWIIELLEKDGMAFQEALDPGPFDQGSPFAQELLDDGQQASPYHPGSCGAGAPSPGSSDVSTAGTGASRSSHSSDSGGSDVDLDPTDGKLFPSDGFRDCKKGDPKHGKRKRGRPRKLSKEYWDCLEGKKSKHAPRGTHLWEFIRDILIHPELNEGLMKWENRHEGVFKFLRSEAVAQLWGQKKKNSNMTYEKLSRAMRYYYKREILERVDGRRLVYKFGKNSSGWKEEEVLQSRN
To be noted: protein: recombinant; tags: N-terminal GST; dsDNA, one strand shown. Summed up:
as §1

For another test, the target named is CRX (Homo sapiens, UniProt O43186 1-299). To be noted: protein: recombinant; tags: N-terminal GST; dsDNA, one strand shown. The procedure, abridged:
as §1

The next test concerns the target ETV1 (Homo sapiens, UniProt P50549 1-477). The conditions noted are these: protein: recombinant; tags: N-terminal GST; dsDNA, one strand shown. The procedure, abridged:
as §1

HSF1, sequence (Q00613 whole entry): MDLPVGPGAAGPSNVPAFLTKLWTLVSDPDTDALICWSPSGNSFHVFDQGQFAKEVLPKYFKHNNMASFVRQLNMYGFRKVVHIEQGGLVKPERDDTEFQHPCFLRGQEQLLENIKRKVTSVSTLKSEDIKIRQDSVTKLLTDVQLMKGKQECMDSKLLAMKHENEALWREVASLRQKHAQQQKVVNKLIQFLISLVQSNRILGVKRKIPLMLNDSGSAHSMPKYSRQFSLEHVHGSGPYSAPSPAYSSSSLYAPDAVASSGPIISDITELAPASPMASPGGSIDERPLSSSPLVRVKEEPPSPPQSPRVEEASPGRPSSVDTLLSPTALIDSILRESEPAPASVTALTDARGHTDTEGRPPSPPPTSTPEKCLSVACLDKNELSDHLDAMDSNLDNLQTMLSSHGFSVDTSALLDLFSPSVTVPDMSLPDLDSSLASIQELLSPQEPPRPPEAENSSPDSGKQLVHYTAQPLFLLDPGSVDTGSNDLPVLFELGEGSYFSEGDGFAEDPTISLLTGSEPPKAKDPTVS
ELF4, sequence (Q99607 whole entry): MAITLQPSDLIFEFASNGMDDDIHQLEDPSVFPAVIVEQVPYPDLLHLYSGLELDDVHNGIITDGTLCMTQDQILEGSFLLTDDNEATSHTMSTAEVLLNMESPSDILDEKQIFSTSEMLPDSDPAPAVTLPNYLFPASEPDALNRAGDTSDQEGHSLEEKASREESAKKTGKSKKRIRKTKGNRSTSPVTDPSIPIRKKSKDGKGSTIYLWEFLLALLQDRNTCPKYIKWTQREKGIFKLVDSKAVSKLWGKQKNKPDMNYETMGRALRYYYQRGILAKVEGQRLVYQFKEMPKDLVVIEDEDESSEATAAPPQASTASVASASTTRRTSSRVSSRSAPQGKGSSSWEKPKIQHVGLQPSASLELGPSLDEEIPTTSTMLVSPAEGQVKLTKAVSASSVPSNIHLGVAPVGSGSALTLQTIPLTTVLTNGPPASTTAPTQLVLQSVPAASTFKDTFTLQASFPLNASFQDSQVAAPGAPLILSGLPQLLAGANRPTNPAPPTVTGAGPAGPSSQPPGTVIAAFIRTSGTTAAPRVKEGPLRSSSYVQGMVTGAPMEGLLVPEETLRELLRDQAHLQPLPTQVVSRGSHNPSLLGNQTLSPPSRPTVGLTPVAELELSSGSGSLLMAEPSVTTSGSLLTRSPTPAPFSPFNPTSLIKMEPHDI
CRX, sequence (O43186 whole entry): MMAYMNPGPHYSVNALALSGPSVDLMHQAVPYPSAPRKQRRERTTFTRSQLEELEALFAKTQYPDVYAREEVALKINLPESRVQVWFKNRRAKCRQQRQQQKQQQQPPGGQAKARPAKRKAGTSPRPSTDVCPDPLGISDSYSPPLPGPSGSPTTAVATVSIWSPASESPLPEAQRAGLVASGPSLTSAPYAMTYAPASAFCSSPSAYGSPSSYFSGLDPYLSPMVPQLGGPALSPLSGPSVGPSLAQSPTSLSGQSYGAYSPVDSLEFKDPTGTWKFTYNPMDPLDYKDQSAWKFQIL
ETV5, sequence (P41161 whole entry): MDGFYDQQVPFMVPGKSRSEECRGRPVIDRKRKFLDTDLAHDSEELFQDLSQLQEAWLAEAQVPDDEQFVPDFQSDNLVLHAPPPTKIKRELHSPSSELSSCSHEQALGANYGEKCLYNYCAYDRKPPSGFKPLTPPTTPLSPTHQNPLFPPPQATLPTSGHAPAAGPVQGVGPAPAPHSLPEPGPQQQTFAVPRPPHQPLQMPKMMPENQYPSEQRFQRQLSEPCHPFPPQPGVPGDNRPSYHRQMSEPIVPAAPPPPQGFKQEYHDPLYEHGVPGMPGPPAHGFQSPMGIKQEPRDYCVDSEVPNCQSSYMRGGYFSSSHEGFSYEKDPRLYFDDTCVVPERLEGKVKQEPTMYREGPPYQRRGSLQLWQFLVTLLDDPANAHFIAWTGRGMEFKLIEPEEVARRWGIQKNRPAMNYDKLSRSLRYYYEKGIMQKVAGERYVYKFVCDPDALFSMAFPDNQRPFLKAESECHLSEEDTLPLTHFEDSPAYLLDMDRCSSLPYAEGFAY
ETV1, sequence (P50549 whole entry): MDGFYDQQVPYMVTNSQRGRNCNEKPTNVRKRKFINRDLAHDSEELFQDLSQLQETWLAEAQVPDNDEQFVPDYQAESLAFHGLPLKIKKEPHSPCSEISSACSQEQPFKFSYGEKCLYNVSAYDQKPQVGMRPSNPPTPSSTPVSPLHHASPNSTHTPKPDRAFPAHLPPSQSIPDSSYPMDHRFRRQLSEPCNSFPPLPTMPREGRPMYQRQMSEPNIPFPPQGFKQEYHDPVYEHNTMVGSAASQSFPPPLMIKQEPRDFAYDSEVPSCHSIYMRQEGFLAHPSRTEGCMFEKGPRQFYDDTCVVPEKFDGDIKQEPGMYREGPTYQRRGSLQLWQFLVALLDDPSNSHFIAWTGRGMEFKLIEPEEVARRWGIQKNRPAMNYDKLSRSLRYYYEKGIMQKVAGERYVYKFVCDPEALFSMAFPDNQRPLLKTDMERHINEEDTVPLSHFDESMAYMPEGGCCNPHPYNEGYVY

For AATTGG, the binding signal with FEV is 1.43 fold enrichment (6-mer frequency, TF over GST control); in the test with ETV5, 1.4 fold enrichment (6-mer frequency, TF over GST control); with HSF1 it was 1.2 fold enrichment (6-mer frequency, TF over GST control); with SPIC it was 1.26 fold enrichment (6-mer frequency, TF over GST control); in the test with ELF4, 1.38 fold enrichment (6-mer frequency, TF over GST control); in the test with ELK4 it was 1.16 fold enrichment (6-mer frequency, TF over GST control). Further, the binding signal with ETV2 is 1.2 fold enrichment (6-mer frequency, TF over GST control); with ELF3, 1.35 fold enrichment (6-mer frequency, TF over GST control); in the test with CRX, 1.23 fold enrichment (6-mer frequency, TF over GST control); with ETV1 it was 1.39 fold enrichment (6-mer frequency, TF over GST control).
Turning to CCATCT, the binding signal in the test with FEV was 1.27 fold enrichment (6-mer frequency, TF over GST control); with ETV5, 1.29 fold enrichment (6-mer frequency, TF over GST control); with HSF1, 1.31 fold enrichment (6-mer frequency, TF over GST control); with SPIC, 1.35 fold enrichment (6-mer frequency, TF over GST control); with ELF4, 1.25 fold enrichment (6-mer frequency, TF over GST control); with ELK4 it was 1.4 fold enrichment (6-mer frequency, TF over GST control). The binding signal with ETV2 is 1.39 fold enrichment (6-mer frequency, TF over GST control); in the test with ELF3, 1.34 fold enrichment (6-mer frequency, TF over GST control); in the test with CRX it was 1.28 fold enrichment (6-mer frequency, TF over GST control); in the test with ETV1, 1.34 fold enrichment (6-mer frequency, TF over GST control).
For CAGGAT, the binding signal was 1.27 fold enrichment (6-mer frequency, TF over GST control) in the test with FEV; 1.19 fold enrichment (6-mer frequency, TF over GST control) with ETV5; 1.08 fold enrichment (6-mer frequency, TF over GST control) with HSF1; 1.04 fold enrichment (6-mer frequency, TF over GST control) with SPIC; 1.11 fold enrichment (6-mer frequency, TF over GST control) in the test with ELF4; 1.23 fold enrichment (6-mer frequency, TF over GST control) in the test with ELK4. For the same sequence, the binding signal with ETV2 was 1.15 fold enrichment (6-mer frequency, TF over GST control); with ELF3, 1.12 fold enrichment (6-mer frequency, TF over GST control); with CRX it was 1.35 fold enrichment (6-mer frequency, TF over GST control); in the test with ETV1, 1.34 fold enrichment (6-mer frequency, TF over GST control).
With TAATGA, the binding signal was 1.12 fold enrichment (6-mer frequency, TF over GST control) with FEV; 1.12 fold enrichment (6-mer frequency, TF over GST control) in the test with ETV5; 1.37 fold enrichment (6-mer frequency, TF over GST control) in the test with HSF1; 1.11 fold enrichment (6-mer frequency, TF over GST control) with SPIC; 1.17 fold enrichment (6-mer frequency, TF over GST control) in the test with ELF4; 1.12 fold enrichment (6-mer frequency, TF over GST control) with ELK4. Besides, the binding signal with ETV2 was 1.13 fold enrichment (6-mer frequency, TF over GST control); with ELF3, 1.12 fold enrichment (6-mer frequency, TF over GST control); with CRX it was 1.7 fold enrichment (6-mer frequency, TF over GST control); with ETV1 it was 1.19 fold enrichment (6-mer frequency, TF over GST control).
Turning to TCCCTG, the binding signal was 1.28 fold enrichment (6-mer frequency, TF over GST control) with FEV; 1.35 fold enrichment (6-mer frequency, TF over GST control) with ETV5; 1.24 fold enrichment (6-mer frequency, TF over GST control) with HSF1; 1.38 fold enrichment (6-mer frequency, TF over GST control) with SPIC; 1.31 fold enrichment (6-mer frequency, TF over GST control) with ELF4; 1.19 fold enrichment (6-mer frequency, TF over GST control) in the test with ELK4. Moreover, the binding signal was 1.38 fold enrichment (6-mer frequency, TF over GST control) with ETV2; 1.2 fold enrichment (6-mer frequency, TF over GST control) with ELF3; 1.3 fold enrichment (6-mer frequency, TF over GST control) in the test with CRX; 1.35 fold enrichment (6-mer frequency, TF over GST control) in the test with ETV1.
Take AAAGAT: the binding signal with FEV is 1.15 fold enrichment (6-mer frequency, TF over GST control); in the test with ETV5 it was 1.25 fold enrichment (6-mer frequency, TF over GST control); with HSF1, 1.67 fold enrichment (6-mer frequency, TF over GST control); with SPIC, 1.22 fold enrichment (6-mer frequency, TF over GST control); with ELF4, 1.24 fold enrichment (6-mer frequency, TF over GST control); in the test with ELK4, 1.24 fold enrichment (6-mer frequency, TF over GST control). The binding signal was 1.17 fold enrichment (6-mer frequency, TF over GST control) with ETV2; 1.16 fold enrichment (6-mer frequency, TF over GST control) in the test with ELF3; 1.75 fold enrichment (6-mer frequency, TF over GST control) in the test with CRX; 1.27 fold enrichment (6-mer frequency, TF over GST control) with ETV1.
Take AAATTC: the binding signal with FEV is 1.26 fold enrichment (6-mer frequency, TF over GST control); with ETV5, 1.38 fold enrichment (6-mer frequency, TF over GST control); in the test with HSF1 it was 1.95 fold enrichment (6-mer frequency, TF over GST control); with SPIC it was 1.34 fold enrichment (6-mer frequency, TF over GST control); with ELF4 it was 1.32 fold enrichment (6-mer frequency, TF over GST control); in the test with ELK4 it was 1.15 fold enrichment (6-mer frequency, TF over GST control). Besides, the binding signal with ETV2 was 1.26 fold enrichment (6-mer frequency, TF over GST control); with ELF3, 1.35 fold enrichment (6-mer frequency, TF over GST control); with CRX, 1.51 fold enrichment (6-mer frequency, TF over GST control); with ETV1, 1.3 fold enrichment (6-mer frequency, TF over GST control).
Turning to TTCGAG, the binding signal in the test with FEV is 1.21 fold enrichment (6-mer frequency, TF over GST control); with ETV5, 1.28 fold enrichment (6-mer frequency, TF over GST control); with HSF1, 4.43 fold enrichment (6-mer frequency, TF over GST control); in the test with SPIC, 1.13 fold enrichment (6-mer frequency, TF over GST control); with ELF4, 1.29 fold enrichment (6-mer frequency, TF over GST control); with ELK4 it was 1.26 fold enrichment (6-mer frequency, TF over GST control). Besides, the binding signal is 1.14 fold enrichment (6-mer frequency, TF over GST control) in the test with ETV2; 1.25 fold enrichment (6-mer frequency, TF over GST control) with ELF3; 1.96 fold enrichment (6-mer frequency, TF over GST control) with CRX; 1.37 fold enrichment (6-mer frequency, TF over GST control) with ETV1.
